Rows were chosen to be rich in hits. Some 4.2% of all compounds tested hit in one or more screens of this group.
VDR inh: vitamin D3 receptor (human) inhibition; VDR-SRC2-3 peptide fluorescence polarization, 2 h; Potency, µM, usual class: inhibitors; 400,000 compounds, 0.93% hits
Target sequence (P11473 whole entry, looked up): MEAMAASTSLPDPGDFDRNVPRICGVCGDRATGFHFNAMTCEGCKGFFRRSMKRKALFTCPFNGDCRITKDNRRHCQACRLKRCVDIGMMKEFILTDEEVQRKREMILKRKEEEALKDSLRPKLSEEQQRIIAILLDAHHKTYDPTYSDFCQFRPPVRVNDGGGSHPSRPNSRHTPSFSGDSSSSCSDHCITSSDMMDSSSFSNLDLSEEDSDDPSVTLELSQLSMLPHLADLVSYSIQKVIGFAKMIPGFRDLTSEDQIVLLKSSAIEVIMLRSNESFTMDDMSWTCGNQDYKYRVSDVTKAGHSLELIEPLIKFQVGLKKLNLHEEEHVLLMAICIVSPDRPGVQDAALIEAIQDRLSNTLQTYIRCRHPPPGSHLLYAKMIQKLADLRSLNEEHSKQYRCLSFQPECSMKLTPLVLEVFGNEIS
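Fluorescence polarization assay of small-molecule disruption of VDR binding to coregulator peptide SRC2-3. Compounds and controls pin-transferred, then read after 2 h incubation at ambient room temperature.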
PLK1 PBD inh: PLK1 (human) polo-box domain binding inhibition | 360,000 compounds, 2.8% hits | Potency, µM, most hits filed as inhibitors | Plk1 PBD binding of FITC phosphopeptide, fluorescence polarization | P53350; also: series mostly up to about 57 µM; nearly all actives have a fitted effect of over 65% in size
Sfp PPTase inh: Sfp phosphopantetheinyl transferase inhibition. Potency, µM, most hits filed as inhibitors. Biochemical Sfp PPTase activity, qHTS. 310,000 compounds, 3.5% hits;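 also: the enzyme is Sfp with the accession as filed and its product quenches rhodamine fluorescence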
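With Hepes-Na pH 7.6 buffer containing 10 mM MgCl2, Sfp (15 nM) modified BHQ-2-YbbR (12.5 uM) using rhodamine-CoA (5 uM). Two reads 30 minutes apart at 525/598 nm yielded each well's rate.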
12-LOX inh: ALOX12 (human) lipoxygenase inhibition | P18054 | purified 12hLO, xylenol orange hydroperoxide absorbance | Potency, µM (titrated, usually from 108 µM), actives largely listed as inhibitors | 580,000 compounds, 1.1% hits | AID 1671190
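Purified human 12hLO at 150 nM in 25 mM Hepes, 0.01% Triton X-100, pH 7.0, preincubated 15 min at room temperature with compound. Reaction started with 40 uM arachidonic acid, 30 min at room temperature. Hydroperoxide measured by Fe-xylenol orange, 573/405 nm absorbance ratio.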
Each line names hits and unclear results; the compound was inactive in the other large screens. Calls follow the shape of the dose curve; as a rule, active = well fitted curve in the direction sought with a large enough effect; inconclusive = small, poorly fitted or top-dose-only effect, or another doubt; inactive = no such curve, though single readings can be large; an effect the other way counts as inactive or inconclusive.

Cc1c(C(=O)N(C)Cc2nc3ccccc3c(=O)[nH]2)oc2ccc(F)cc12	none (no result: VDR inh, PLK1 PBD inh, Sfp PPTase inh)
COc1ccc(NC(=O)Cn2c(=O)n(-c3cccc(C(F)(F)F)c3)c(=O)c3sccc32)cc1	none (no result: PLK1 PBD inh, Sfp PPTase inh)
O=C(CCc1nc(-c2ccc(F)cc2)no1)NCc1ccccc1CN1CCOCC1	none (no result: Sfp PPTase inh)
COc1cccc(/C=N/NC(=O)C(C)n2nnc3ccccc32)c1 (stereo not given)	VDR inh inconclusive, PLK1 PBD inh 19µM
COc1ccc(C(=O)NC(=S)NNC(=O)c2ccccc2C)cc1	PLK1 PBD inh inconclusive, 12-LOX inh 44.7µM (no result: Sfp PPTase inh)
Nc1cc(N)nc(SCc2cc(=O)oc3cc4c(cc23)CCC4)n1	PLK1 PBD inh 26.7µM
COc1ccc(-c2ccc(CCC(=O)O)o2)cc1	VDR inh inconclusive, Sfp PPTase inh 14.1µM, 12-LOX inh inconclusive
O=C(NCCc1ccccc1)c1ccccc1C(F)(F)F	none (no result: VDR inh, Sfp PPTase inh)
CCc1c(C)sc(NC(=S)Nc2nc(C)cc(C)n2)c1C(=O)OC	12-LOX inh 22µM
COc1ccc(CC(=O)Nc2nc(-c3ccc(F)c(F)c3)cs2)cc1	none
O=S(=O)(O)c1cc(O)c2c(O)c(N=Nc3cc(Cl)ccc3O)c(S(=O)(=O)O)cc2c1	VDR inh inconclusive, PLK1 PBD inh 24µM, Sfp PPTase inh inconclusive (no result: 12-LOX inh)
Cc1ccc2nc3cc([N+](=O)[O-])cc([N+](=O)[O-])c3cc2c1	PLK1 PBD inh 0.95µM
O=C(Cn1nnc2sc3c(c2c1=O)CCCC3)Nc1ccc(F)c(Cl)c1	none (no result: PLK1 PBD inh, Sfp PPTase inh)
CCCNc1nc(N2CCOCC2)nc(N2CCOCC2)n1	none
Oc1ccc2c(c1)c1c3n2CCNC3CCC1 (stereo not given)	none (no result: 12-LOX inh)
Cc1ccn2cc(CCNC(=O)COc3ccccc3)nc2c1	VDR inh inconclusive, PLK1 PBD inh 12µM
Cc1noc(-c2ccc(OC3CN(C(=O)CCCc4ccccc4)C3)cc2)n1	none (no result: VDR inh, PLK1 PBD inh, Sfp PPTase inh)
O=S(=O)(NC1=NCCCCC1)c1ccc2sc(NS(=O)(=O)c3ccc4ccccc4c3)nc2c1	VDR inh inconclusive, PLK1 PBD inh 11µM, 12-LOX inh inconclusive
COc1ccccc1CCNC(=O)CSCC(=O)Nc1ccccc1F	PLK1 PBD inh inconclusive (no result: VDR inh, Sfp PPTase inh)
C/C(=N\NC(=S)NCc1ccccc1)c1ccc2c(c1)OCCO2	Sfp PPTase inh inconclusive, 12-LOX inh 35µM
CO/N=C\CC(=O)Nc1ccc(Cl)cc1Cl	VDR inh inconclusive, PLK1 PBD inh 21µM
COc1ccc(C2C3=C(CC(C)(C)CC3=O)OC3=C2C(=O)CC(C)(C)C3)c(OC)c1	none (no result: VDR inh, PLK1 PBD inh, Sfp PPTase inh)
COC(=O)c1[nH]c(C)c(/C(O)=C2\C(=O)C(=O)N(CCCN3CCOCC3)C2c2ccccn2)c1C (stereo not given)	Sfp PPTase inh 50µM
Cc1ccc(-c2cc(C(=O)O)c3ccc(Br)cc3n2)cc1C	none (no result: VDR inh, PLK1 PBD inh, Sfp PPTase inh)
CCOC(=O)CSc1nc2c(sc(=S)n2-c2ccccc2OC)c(=O)n1-c1ccccc1OC	none
COc1cccc(N2CCN(C(=O)/C=C/c3ccco3)CC2)c1	Sfp PPTase inh 8.9µM, 12-LOX inh inconclusive
COCCCNC(=O)/C(C#N)=C/c1c(C)[nH]c2ccccc12	12-LOX inh 40µM (no result: VDR inh, PLK1 PBD inh, Sfp PPTase inh)
O=C(CSc1nc2ccc(NC(=O)c3ccc(Br)cc3)cc2s1)NC1CCCCC1	none (no result: VDR inh, PLK1 PBD inh, Sfp PPTase inh)
CC(C)CCN1CCC(N2CCN(S(=O)(=O)c3ccc(F)cc3)CC2)C1=O (stereo not given)	none (no result: VDR inh, PLK1 PBD inh, Sfp PPTase inh)
C[N+](C)(C)CCC(=O)c1cccc2ccccc12	VDR inh 2µM, Sfp PPTase inh 18µM, 12-LOX inh inconclusive (no result: PLK1 PBD inh)
O=C(CC1Nc2cccc3cccc(c23)NC1=O)Nc1ccccc1 (stereo not given)	Sfp PPTase inh 18µM, 12-LOX inh inconclusive
CCc1nnc(NS(=O)(=O)c2ccc(NC(=S)NC(=O)/C=C/c3ccc(C(C)C)cc3)cc2)s1	PLK1 PBD inh 21µM, Sfp PPTase inh inconclusive (no result: 12-LOX inh)
CC(=O)Nc1ccc(NC(=S)NC(=O)c2ccc(Cl)cc2)cc1	12-LOX inh 5.6µM (no result: VDR inh, PLK1 PBD inh, Sfp PPTase inh)
CCOC(=O)c1cnn(-c2cc(C)nc3c(-c4ccc(Cl)cc4)c(C)nn23)c1N	none (no result: VDR inh, PLK1 PBD inh, 12-LOX inh)
CCc1c(C)sc(NC(=O)C2CC2)c1C#N	12-LOX inh 28.2µM (no result: VDR inh, PLK1 PBD inh, Sfp PPTase inh)
CN(C)Cc1nc2c([nH]1)c(=O)n(C)c(=O)n2C	Sfp PPTase inh 56µM
COc1ccc(CC(=O)NNC(=O)CCC(=O)Nc2cc(C)ccc2C)cc1	VDR inh 89µM, PLK1 PBD inh inconclusive
COc1ccc(-c2nc3ccccc3o2)cc1NC(=O)Cc1ccc(Cl)cc1	none (no result: PLK1 PBD inh, Sfp PPTase inh)
